PubChem BioAssay AID1159580 (chemical genetic matrix, 2015)
The campaign covered roughly 5,500 compounds. About 2,000 (36%) were called active. Roughly 18% stayed inconclusive and do not appear here. No stated cut-off is given here; in the data, active means normalized growth mostly below about 0.91 (no sharp cut-off); inconclusive means no clear call, values can overlap the other calls; inactive means mostly above about 0.92. The list shows a part of the results.

Assay: chemical genetic growth profiling, strain panel (AID 1159580);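 further: tested at 20 µM; growth read once vehicle control cultures reached saturation at 30 °C; 1 = growth at the plate median or of vehicle wells; lower values mean less growth of the strain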
Settings: growth OD

Measured: normalized growth

CC1(C)C(=O)C=C[C@@]2(C)C1CC(=O)[C@@]1(C)C3=CC(=O)O[C@@H](c4ccoc4)[C@]3(C)CCC12 (some centres undefined)
inactive: S. cerevisiae deletion strains, locus YBR021W, strain FUR4, hits give low values 0.994 | S. cerevisiae deletion strains, locus YBR229C, strain ROT2, hits give low values 1 | S. cerevisiae deletion strains, locus YCL029C, strain bik1, hits give low values 0.994 | S. cerevisiae deletion strains, locus YDL035C, strain GPR1, hits give low values 1.02 | S. cerevisiae deletion strains, locus YDL074C, strain BRE1, hits give low values 1 | S. cerevisiae deletion strains, locus YDL101C, strain DUN1, hits give low values 0.997 | S. cerevisiae deletion strains, locus YDL185W, strain tfp1, hits give low values 1 | S. cerevisiae deletion strains, locus YDL192W, strain arf1, hits give low values 0.987 | S. cerevisiae deletion strains, locus YDR101C, strain arx1, hits give low values 0.988 | S. cerevisiae deletion strains, locus YDR162C, strain NBP2, hits give low values 1.01 | S. cerevisiae deletion strains, locus YDR318W, strain mcm21, hits give low values 0.993 | S. cerevisiae deletion strains, locus YDR388W, hits give low values 0.996 | S. cerevisiae deletion strains, locus YDR502C, strain sam2, hits give low values 0.983 | S. cerevisiae deletion strains, locus YER110C, hits give low values 0.989 | S. cerevisiae deletion strains, locus YER155C, strain BEM2, hits give low values 1.01 | S. cerevisiae deletion strains, locus YER167W, strain BCK2, hits give low values 1 | S. cerevisiae deletion strains, locus YGL078C, strain dbp3, hits give low values 0.999 | S. cerevisiae deletion strains, locus YGL086W, strain mad1, hits give low values 1.01 | S. cerevisiae deletion strains, locus YGL248W, strain PDE1, hits give low values 0.997 | S. cerevisiae deletion strains, locus YGR078C, strain PAC10, hits give low values 0.997 | S. cerevisiae deletion strains, locus YGR135W, strain pre9, hits give low values 0.993 | S. cerevisiae deletion strains, locus YGR229C, strain SMI1, hits give low values 1.01 | S. cerevisiae deletion strains, locus YGR252W, strain gcn5, hits give low values 0.939 | S. cerevisiae deletion strains, locus YHR079C, strain IRE1 (second series), hits give low values 0.988 | S. cerevisiae deletion strains, locus YHR094C, strain hxt1, hits give low values 0.991 | S. cerevisiae deletion strains, locus YHR129C, strain ARP1, hits give low values 0.998 | S. cerevisiae deletion strains, locus YHR200W, strain rpn10, hits give low values 0.99 | S. cerevisiae deletion strains, locus YIL066C, strain RNR3, hits give low values 1.01 | S. cerevisiae deletion strains, locus YIL073C, strain SPO22, hits give low values 1.04 | S. cerevisiae deletion strains, locus YIL125W, strain kgd1, hits give low values 0.991 | S. cerevisiae deletion strains, locus YIR030C, strain dcg1, hits give low values 0.996 | S. cerevisiae deletion strains, locus YJL095W, strain BCK1, hits give low values 0.988 | S. cerevisiae deletion strains, locus YJL134W, strain LCB3, hits give low values 1.01 | S. cerevisiae deletion strains, locus YJL168C, strain set2, hits give low values 0.998 | S. cerevisiae deletion strains, locus YJL187C, strain SWE1 (second series), hits give low values 0.996 | S. cerevisiae deletion strains, locus YJR043C, strain POL32, hits give low values 1.01 | S. cerevisiae deletion strains, locus YKL009W, strain mrt4, hits give low values 1.01 | S. cerevisiae deletion strains, locus YKL068W, hits give low values 1 | S. cerevisiae deletion strains, locus YKL085W, strain MDH1 (second series), hits give low values 0.998 | S. cerevisiae deletion strains, locus YKL085W, strain MDH1, hits give low values 0.998 | S. cerevisiae deletion strains, locus YKR001C, strain vps1, hits give low values 0.98 | S. cerevisiae deletion strains, locus YLR039C, strain RIC1, hits give low values 1.02 | S. cerevisiae deletion strains, locus YLR058C, strain SHM2, hits give low values 1 | S. cerevisiae deletion strains, locus YLR102C, strain apc9, hits give low values 0.994 | S. cerevisiae deletion strains, locus YLR262C, strain YPT6, hits give low values 1.04 | S. cerevisiae deletion strains, locus YLR268W, strain sec22, hits give low values 1 | S. cerevisiae deletion strains, locus YLR330W, strain CHS5, hits give low values 1 | S. cerevisiae deletion strains, locus YLR371W, strain rom2, hits give low values 0.988 | S. cerevisiae deletion strains, locus YLR418C, strain cdc73, hits give low values 0.985 | S. cerevisiae deletion strains, locus YML016C, strain PPZ1, hits give low values 1 | S. cerevisiae deletion strains, locus YML032C, strain rad52, hits give low values 0.998 | S. cerevisiae deletion strains, locus YML124C, strain tub3, hits give low values 0.996 | S. cerevisiae deletion strains, locus YMR078C, strain ctf18, hits give low values 1.01 | S. cerevisiae deletion strains, locus YMR223W, strain ubp8, hits give low values 0.983 | S. cerevisiae deletion strains, locus YMR263W, strain SAP30, hits give low values 0.998 | S. cerevisiae deletion strains, locus YMR307W, strain GAS1, hits give low values 0.98 | S. cerevisiae deletion strains, locus YNL067W, strain RPL9B, hits give low values 0.996 | S. cerevisiae deletion strains, locus YNL128W, strain TEP1, hits give low values 1.02 | S. cerevisiae deletion strains, locus YNL233W, strain BNI4, hits give low values 1.02 | S. cerevisiae deletion strains, locus YNL250W, strain rad50, hits give low values 1 | S. cerevisiae deletion strains, locus YNL271C, strain bni1, hits give low values 1 | S. cerevisiae deletion strains, locus YNL298W, strain CLA4, hits give low values 0.987 | S. cerevisiae deletion strains, locus YNL307C, strain MCK1, hits give low values 0.994 | S. cerevisiae deletion strains, locus YNR052C, strain pop2, hits give low values 0.979 | S. cerevisiae deletion strains, locus YOL012C, strain htz1 1.33 | S. cerevisiae deletion strains, locus YOL147C, strain pex11, hits give low values 0.992 | S. cerevisiae deletion strains, locus YOR061W, strain CKA2, hits give low values 1.01 | S. cerevisiae deletion strains, locus YOR069W, strain VPS5, hits give low values 0.999 | S. cerevisiae deletion strains, locus YOR136W, strain idh2, hits give low values 1.01 | S. cerevisiae deletion strains, locus YOR144C, strain elg1, hits give low values 0.99 | S. cerevisiae deletion strains, locus YOR184W, strain ser1, hits give low values 1.01 | S. cerevisiae deletion strains, locus YOR316C, strain cot1, hits give low values 0.992 | S. cerevisiae deletion strains, locus YPL241C, strain CIN2, hits give low values 1.01 | S. cerevisiae deletion strains, locus YPR119W, strain clb2, hits give low values 0.998 | S. cerevisiae deletion strains, locus YPR141C, strain kar3, hits give low values 1 | S. cerevisiae deletion strains, locus YPR163C, strain tif3, hits give low values 1 | S. cerevisiae deletion strains, locus YPR167C, strain met16, hits give low values 1 | S. cerevisiae deletion strains, strain wtn01, hits give low values 0.992 | S. cerevisiae strains, strain wild type, hits give low values 1.01
